# SMN2 splice up: qHTS Assay for Enhancers of SMN2 Splice Variant Expression; HEK293 SMN2-luciferase splicing reporter, luminescence, 30-36 h; Potency, µM (series often up to 46.1 µM), inactives show at the highest dose activity change, positive = activation, usual class: activators; hit rate 2.8% among 210,000; also: % of control where 0% means no effect; nearly all actives have a fitted effect of over 55% in size
#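 qHTS luciferase splicing reporter: luminescence rises when SMN2 exon 7 is included in transfected HEK293 cells. Compound exposure lasted 30-36 h at 37C, with 4.5 mM final sodium butyrate as control, followed by a ONE-Glo read.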
# ELG1 genotox: qHTS screen for small molecules that induce genotoxicity in human embryonic kidney (HEK293T) cells expressing luciferase-tagged ELG1; HEK293T ELG1-luciferase reporter, luminescence, 16 h; Potency, µM (titrated, usually from 46 µM), for inactives: at the highest dose activity change, positive = activation, actives largely listed as activators; hit rate 1.3% among 330,000; also: % of control where 0% means no effect; nearly all actives have a fitted effect of over 60% in size
#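 HEK293T cells expressing luciferase-tagged ELG1 were treated with compound or DMSO for 16 hr at 37°C. Luciferase activity was then read after 30 min with ONE-Glo at room temperature; rising signal flags genetic stress.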
# NPC1 prom act: qHTS Assay for NPC1 Promoter Activators; Huh7 NPC1 promoter luciferase reporter, 24 h; Potency, µM (titrated, usually from 9.22 µM), for inactives: at the highest dose activation, usual class: activators; hit rate 2.4% among 320,000; AID 485313, 2010; also: % of control where 0% means no effect; nearly all actives have a fitted effect of over 60% in size
#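 Cells: Huh7 expressing luciferase under the NPC1 promoter, 1500/well. Seeded 2 h, compound added, incubated 24 h at 37 °C. Luciferase reagent, 10 min ambient, then luminescence.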
# Rab9 promoter act: qHTS Assay for Rab9 Promoter Activators; Potency, µM (top dose mostly 9.22 µM), for inactives: at the highest dose activation, negative = inhibition, usual class: activators; Huh7 Rab9 promoter-luciferase reporter, luminescence, 24 h; hit rate 2.8% among 320,000; also: % of control where 0% means no effect; nearly all actives have a fitted effect of over 60% in size
#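 Cells were plated at 1500 per well in reduced-serum medium with 10% FBS and left 2 h. Compound in DMSO was then added for 24 h at 37 °C. Reporter signal was read by luminescence after 10 min with luciferase detection reagent.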
# FLuc counter: qHTS profiling assay for firefly luciferase inhibitor/activator using purifed enzyme and Km concentrations of substrates (counterscreen for miR-21 project). Luciferin 4-monooxygenase (Photinus pyralis), P08659. purified FLuc, Km substrates, luminescence inhibition. Potency, µM (top dose mostly 57.5 µM), for inactives: at the highest dose activity change, negative = inhibition, hits mostly inhibitors. hit rate 6.9% among 360,000. AID 588342, 2011;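 also: plate controls were vehicle for no effect and reference inhibitor for full effect; nearly all actives have a fitted effect of over 55% in size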
# Target sequence (P08659 whole entry, looked up): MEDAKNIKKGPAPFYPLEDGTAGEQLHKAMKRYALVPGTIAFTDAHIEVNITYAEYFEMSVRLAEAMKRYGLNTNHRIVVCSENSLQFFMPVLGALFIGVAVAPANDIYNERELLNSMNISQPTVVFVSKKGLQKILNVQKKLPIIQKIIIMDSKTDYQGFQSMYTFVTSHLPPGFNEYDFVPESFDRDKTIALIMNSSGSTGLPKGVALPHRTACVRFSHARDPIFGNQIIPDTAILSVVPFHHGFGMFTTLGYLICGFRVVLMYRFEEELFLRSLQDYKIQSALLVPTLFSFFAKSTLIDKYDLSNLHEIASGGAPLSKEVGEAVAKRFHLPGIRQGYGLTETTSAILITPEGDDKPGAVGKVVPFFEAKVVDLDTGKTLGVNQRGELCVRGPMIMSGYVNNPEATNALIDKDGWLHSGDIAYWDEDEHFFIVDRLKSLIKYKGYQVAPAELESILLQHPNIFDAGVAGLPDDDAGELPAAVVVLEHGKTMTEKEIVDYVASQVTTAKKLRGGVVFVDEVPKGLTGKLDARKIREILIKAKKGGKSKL
#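 Purified P. pyralis luciferase, 10 nM final, with Km-level 10 uM D-luciferin and 10 uM ATP in 50 mM Tris acetate pH 7.5, 10 mM Mg acetate, 0.01% Tween-20, 0.05% BSA; 6-point qHTS titration about 60 µM downward; luminescence read.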
# p53 reactivation: qHTS assay for re-activators of p53 using a Luc reporter. H1299 p53-A138V BP100-luciferase reporter, luminescence, 24 h. Potency, µM (doses to about 92.2 µM), inactives show at the top dose activity change, positive = activation, usual class: activators. hit rate 0.063% among 320,000; also: % of control where 0% means no effect; nearly all actives have a fitted effect of over 45% in size
#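 H1299 (p53-null), stable ts p53-A138V + BP100-Luc; 1000 cells/well, Opti-MEM/10% FBS; cpd 4 pt, 1:5; 24 h, 37 deg C, 5% CO2; detection reagent 10 min RT; luminescence.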
# An asterisk follows results filed as active; ? = inconclusive; . = not tested or not shown; [ ] = dose if it differs, or a comment. A selection: hits, their analogues and other compounds. The true share with any hit is near 7.4%. Calls follow the shape of the dose curve; as a rule, active = well fitted curve in the direction sought with a large enough effect; inconclusive = small, poorly fitted or top-dose-only effect, or another doubt; inactive = no such curve, though single readings can be large; an effect the other way counts as inactive or inconclusive. Potency is read from the fitted curve at half-maximal effect.
SMILES,SMN2 splice up,ELG1 genotox,NPC1 prom act,Rab9 promoter act,FLuc counter,p53 reactivation
COc1ccc(CC2=C(O)c3ccccc3C(=O)C2=O)cc1,.,-7.1%,2.3%,6.5%,1.2%,.
CC(=O)Nc1cccc(NC(=O)Nc2ccc(C)c(Cl)c2)c1,?,6.4%,10.2%,29.6%,2.13µM*,-0.6%
CCCOC(=O)c1c(NC(=O)c2nc3ncccn3n2)sc(C(=O)OCC)c1C,-0.2%,.,.,.,1.7%,.
Cc1snc2sc(C(=O)c3ccc(Br)cc3)c(N)c12,?,11.6µM*,2.82µM*,3.98µM*,-24.6%,12.4%
CN(C)c1ccc(/C=C2\C(=N)N3N=C(CC(=O)N4CCCCC4)SC3=NC2=O)cc1,.,6.0%,3.0%,2.7%,13.5µM*,15.3%
O=C(Nc1nnc(C2CC2)s1)c1ccncc1,15.1%,3.3%,15.4%,4.1%,?,2.2%
O=C(NNC(=O)c1cc(-c2ccco2)nc2ccccc12)c1ccccc1,.,-5.1%,-1.6%,2.9%,19µM*,0.0%
COc1ccc(-c2csc(Nc3ncccc3C)n2)cc1,2.24µM*,?,1.78µM*,1.58µM*,5.36µM*,44.7µM*
COc1cccc(OCc2cc(C(=O)NCc3ccccn3)no2)c1,.,16.4µM*,?,2.82µM*,15.1µM*,?
CCOC(=O)/C(C#N)=C/c1ccc(-c2ccccc2)o1,0.0%,.,.,.,9.53µM*,.
N#C/C(=C/c1ccc(Sc2nc3ccccc3[nH]2)o1)c1cccc(F)c1,-53.6%,-1.3%,3.1%,7.9%,-1.9%,-5.6%
CCCC[C@H]1C[C@@H]1[C@@H]1N(P(=O)(c2ccccc2)c2ccccc2)[C@](CO)(c2ccccc2)CC12CC2,-53.1%,.,.,.,.,.
O=C(/C=C/c1ccc(O)cc1)c1ccc(O)cc1O,20.0%,?,16.7%[46.1 µM],9.7%[46.1 µM],10.7µM*,?
CC1(C(=O)O)C=CCN1C(=O)c1ccccc1 (centres undefined),-7.1%,-0.6%,-4.1%,2.7%,4.3%,0.5%
CC(=O)c1ccc(NC(=S)NNC(=O)c2ccncc2)cc1,24.9%,8.8%,-2.9%,12.5%,19µM*,31.3%
CN(C)c1ccc(N=Nc2nc3ccccc3n2C)cc1,.,-14.2%,28.4%,?,0.019µM*,-15.4%
NC(=S)N/N=C/c1ccccc1,21.9%,0.7%,0.8%,-10.0%,-0.2%,-4.6%
Oc1ccc(N=Nc2cccc(Cl)c2)cc1C=Nc1ccc(N2CCOCC2)cc1,-66.7%,7.3%,12.6%,-0.1%,-17.3%,?
Oc1ccc(/C=N/Nc2ncnc3nc[nH]c23)cc1,.,-1.3%,1.7%,8.7%,?,6.3%
COc1cc(-c2c(C#N)c(N)nc3[nH]c(=S)[nH]c(=O)c23)ccc1O,.,-1.6%,2.7%,2.4%,2.6%,-2.2%
COc1ccc(-c2cc(-c3ccccc3O)[nH]n2)cc1,.,?,1.78µM*,3.16µM*,0.849µM*,?
CC1CCCCC1NC(=O)c1ccc2c(c1)OCCO2 (centres undefined),.,11.9%,12.4%,29.0%,?,?
COc1ccc(-n2nc(C(=O)NCC(=O)N3CCN(Cc4ccccc4)CC3)c3ccccc3c2=O)cc1OC,.,-4.8%,0.0%,-1.5%,?,-0.6%
O=C(c1cnccn1)N1CCC2(CCN(Cc3ccccc3)CC2)CC1,0.4%,.,.,.,.,.
C=CCn1c(COc2ccccc2)nc2ccccc21,.,3.7%,14.5%,15.8%,26.9µM*,2.2%
SMILES,SMN2 splice up,ELG1 genotox,NPC1 prom act,Rab9 promoter act,FLuc counter,p53 reactivation
Cc1ccc(OCCC(=O)OCC(=O)Nc2ccccc2)cc1,.,0.1%,0.4%,-0.4%,-13.1%,11.7%
CN(C)c1ccc(NC(=O)c2ccc(N3CCOCC3)nc2)cc1,.,21.9%,22.1%,16.1%,15.1µM*,5.5%
CC(C)(C)C(=O)Nc1ccc(-c2csnn2)cc1,.,?,?,2.82µM*,23.9µM*,5.6%
CN(C)S(=O)(=O)c1ccc(C(=O)Nc2ccc3c(c2)CCC3)cc1,.,7.1%,?,?,19µM*,14.2%
O=C1NC(=S)S/C1=C\c1coc2ccc(O)cc2c1=O,.,10.5%,13.9%,9.0%,19µM*,19.1%
CC(C)c1ccc(NC(=O)c2cc(S(=O)(=O)NC3CCCCC3)ccc2F)cc1,.,.,.,.,-3.4%,.
Cc1cc(NC(=O)COC(=O)[C@H](Cc2c[nH]c3ccccc23)NC(=O)c2ccc(F)cc2)no1,-1.2%,-1.7%,-2.3%,6.7%,16.9µM*,6.8%
C=CCc1cc(/C=C/c2nc(O)c([N+](=O)[O-])c(=O)[nH]2)cc(OC)c1O,9.5%,-1.2%,-2.3%,-2.6%,16.9µM*,-5.1%
Cc1ccc(Nc2nc(CSc3nnc(-c4cccs4)o3)cs2)cc1,-17.0%,?,20.8%,18.6%,6.75µM*,14.3%
CS(=O)(=O)c1ccccc1-c1nnc(-c2ccc(Cl)cc2)o1,4.1%,12.7%,-3.8%,?,?,1.7%
Cc1nc2scc(-c3ccccc3)c2c(=O)o1,-17.9%,-2.3%,0.3%,1.5%,2.0%,2.8%
O=C(Nc1cccc(Cl)c1)N1CCN(Cc2ccccc2)CC1,10µM*,20.6µM*,?,?,15.1µM*,18.2%
COc1ccc(C(=O)Nc2ccccc2C(=O)Nc2cc(C)ccn2)cc1,.,17.2%,1.78µM*,3.55µM*,1.35µM*,24.6%
O=C(CCNS(=O)(=O)c1ccccc1)N1CCC(Cc2ccccc2)CC1,.,-14.3%,1.6%,-4.7%,1.3%,-0.6%
C/C(CC(=O)Nc1cc(C)ccn1)=N\NC(=O)c1ccc(C(C)(C)C)cc1,.,0.2%,0.2%,9.3%,10.7µM*,7.1%
Cc1c(NC(=S)N/N=C/c2ccc(Br)cc2)c(=O)n(-c2ccccc2)n1C,.,-0.1%,-1.5%,-6.3%,1.7%,-6.0%
CN(C)C(=O)CCCc1nc(-c2ccc(Cl)cc2)no1,13.8%,14.6µM*,?,3.16µM*,?,?
Cc1ccccc1NC(=O)Cc1nc(COC(=O)c2ccc(S(C)(=O)=O)c([N+](=O)[O-])c2)cs1,.,-6.4%,-13.6%,-8.6%,.,-34.4%
COc1cc2c(cc1NC(=O)CSc1ccc(C)cc1)oc1ccccc12,-21.1%,-6.0%,-2.1%,-2.2%,0.9%,-3.0%
Cc1cccc(C)c1NC(=O)CNC(=O)c1ccc2nc[nH]c2c1,.,0.1%,-1.8%,2.7%,3.3%,1.5%
C(=C\c1ccccc1)/C=N/Nc1nc(N2CCOCC2)nc(N2CCOCC2)n1,-4.0%,-0.6%,1.5%,-7.1%,2.2%,3.1%
COC(=O)c1ccc(C(NC(=O)OCc2ccccc2)/C(I)=C/[C@@H](C)C(=O)NCC2CC2)cc1 (some centres undefined),-8.8%,.,.,.,.,.
CCOC(=O)C1CCN(C(=O)CNC(=O)c2nn(-c3ccc(OC)c(OC)c3)c(=O)c3ccccc23)CC1,.,-1.5%,13.0%,16.7%,4.78µM*,11.6%

# Source: PubChem
